Assay outcomes from PubChem.
NS1 function inh – inhibitors of influenza NS1 protein function; Potency, µM (highest dose often 46.1 µM), for inactives: at the top dose activity, positive = more growth; 270,000 tested, 0.4% active; AID 2326; calls by dose curve; note: actives are rising curves; nearly all actives have a fitted effect of over 50% in size
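Read-out: OD600 growth recovery of NS1-expressing budding yeast. Cells grown overnight at 30C in -URA glucose medium, washed, resuspended and diluted 1:100 in 2% galactose assay medium, pH 6.0. Same strain lacking NS1 served as positive control.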
VACV mCherry inh – vaccinia inhibition (mCherry reporter); 310,000 tested, 0.63% active; Potency, µM (doses to about 36.5 µM), without a hit: top-dose activity change, negative = inhibition, actives largely listed as inhibitors; Vaccinia virus mCherry reporter infection, fluorescence; calls by dose curve; tested in A549 cells; note: % is set by controls: 0 for no effect and ±100 for the full control effect; nearly all actives have a fitted effect of over 35% in size
Pf growth 48h – inhibits P. falciparum growth in the first generation, 48 h. Potency, µM (titrated, usually from 28.7 µM), for the others: top-dose activity change, negative = inhibition, usual class: inhibitors. 310,000 tested, 5.9% active. P. falciparum luciferase growth in erythrocytes, 48 h; note: % is set by controls: 0 for no effect and ±100 for the full control effect
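A one-generation exposure of luciferase-tagged malaria parasites in RPMI 1640/Albumax erythrocyte culture, 37 C and 5% CO2. Inhibition is inferred from decreased luminescence after adding detection reagent.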
HCV inhibitor – blocks hepatitis C virus | Huh7.5.1 HCVcc-Cre infection, luciferase reporter, 44 h | Potency, µM (series often up to 41.8 µM), inactives show top-dose activity change, negative = inhibition, usual class: inhibitors | 340,000 tested, 3.4% active; note: % is set by controls: 0 for no effect and ±100 for the full control effect
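Compounds are dispensed onto cells plated 4 h earlier at 1,000 per well, with HCVcc-Cre virus (about 0.5 moi) added next. Following 44 h of culture, luminescent signal is measured for 15 sec after 15 min with substrate at room temperature.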
Pf growth 96h – P. falciparum growth inhibition at 96 hours | P. falciparum luciferase reporter growth, 96 h | Potency, µM (series often up to 28.7 µM), for the others: top-dose activity change, negative = inhibition, usual class: inhibitors | 320,000 tested, 6.9% active; note: % is set by controls: 0 for no effect and ±100 for the full control effect
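Two parasite generations (96 h, 37 C, 5% CO2) of compound exposure in infected erythrocytes (0.05% parasitemia, 2% hematocrit). Luciferase-reporter P. falciparum; decreased luminescence indicates inhibited growth, aimed at apicoplast-acting delayed death.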
VACV Venus inh – inhibitors of vaccinia virus (Venus reporter); Vaccinia virus Venus reporter expression, fluorescence; Potency, µM (doses to about 36.5 µM), for the others: at the top dose activity change, negative = inhibition, hits mostly inhibitors; 330,000 tested, 0.46% active; calls by dose curve; tested in A549 cells; note: % is set by controls: 0 for no effect and ±100 for the full control effect; nearly all actives have a fitted effect of over 30% in size
Active calls of the source: *; i = inactive; ? = inconclusive; nt = not tested or not shown; ! = not confirmed by another sample; [ ] = dose if it differs, or a comment. In the library only some 11% were active in any assay of this set; here they are far more common. Unless noted, calls come from the whole dose curve; as a rule, active = well fitted inhibition curve with a large enough effect; inconclusive = small, poorly fitted or top-dose-only effect, or another doubt; inactive = no such curve, though single readings can be large or run the other way. Potency is the fitted concentration of half-maximal effect.

SMILES	NS1 function inh	VACV mCherry inh	Pf growth 48h	HCV inhibitor	Pf growth 96h	VACV Venus inh
CCOC(=O)NC1C=CS(=O)(=O)C1 (configuration not stated)	-7.6%	nt	36.8%	-9.5%	?	-7.2%
O=C(Nc1ccc(S(=O)(=O)NCCc2ccccc2)cc1)c1ccco1	-10.0%	nt	4.4%	-15.2%	nt	nt
CCc1ccccc1NC(=O)CCN1C(=O)C2CC=CCC2C1=O (configuration not stated)	6.2%	nt	27.0%	10.5%	11.7µM*	nt
CN(C)c1ccc(C(=O)N2CCCC2)cc1	nt	nt	43.3%	2.9%	11.7µM*	nt
Cc1cc(NC(=O)c2ccc(C)s2)n(-c2nc3ccccc3[nH]2)n1	20.8%	-11.2%	-108.1%	?	?	?
CCN(C(=O)COC(=O)c1cc2c(s1)CCCCC2)C1CCS(=O)(=O)C1 (configuration not stated)	1.5%	-0.4%	?	nt	0.2%	-11.0%
O=C(Cc1n[nH]c(=O)c2ccccc12)Nc1cccc(S(=O)(=O)N2CCCCCC2)c1	nt	nt	9.28µM*	?	?	nt
Cc1ccc(C)n1-c1ccc(-c2nnco2)cc1	5.0%	nt	-6.0%	nt	11.7µM*	nt
COC(=O)N/N=C1\CCCc2c(C)cc(C)cc21	nt	i	-8.6%	13.9%	29.6%	-13.7%
COc1ccc(-n2nnnc2CNC(=O)C(=O)c2c[nH]c3ccccc23)cc1	nt	-14.4%	?	?	9.9%	-4.6%
O=c1[nH]c(CN2CCc3ccccc3C2)nc2ccccc12	-1.4%	i	22.3%	7.7%	-14.2%	-3.7%
O=C(O)Cn1c(O)c(C2=c3ccccc3=NC2=O)sc1=O	4.5%	nt	12.4%	6.1%	27.1%	nt
COc1ccc(-c2cc3nc(N)cc(=O)n3[nH]2)cc1	nt	-13.3%	nt	nt	nt	-1.8%
CCCCNC(=S)N(C)/N=C/c1ccc(OCC(=O)Nc2ccc(OC)cc2)c(OC)c1	2.1%	nt	-0.6%	?	?	nt
CC(C)CNC(=O)COC(=O)c1cc(S(=O)(=O)N2CCCCC2)ccc1N1CCOCC1	-11.4%	nt	?	-5.4%	?	-7.7%
COc1ccc(NS(=O)(=O)c2cccc(C(=O)N/N=C/c3ccccc3OC)c2)cc1	nt	-21.9%	-9.6%	16.6%	47.8%	-17.0%
CC(=O)N1N=C(c2ccccc2O)CC1c1cccs1 (configuration not stated)	-14.9%	-15.3%	-4.7%	3.5%	3.0%	0.8%
Cc1cc(NC(=O)c2ccccc2F)n(-c2nc3ccccc3[nH]2)n1	-3.3%	nt	-79.4%	?	23.2%[5.75 µM]	nt
CCSc1nnc(NC(=O)c2ccc3nc[nH]c3c2)s1	nt	i	nt	-16.0%	nt	-10.2%
O=C(Nc1ccc(C2=NCCN2)cc1)c1ccc(C(=O)Nc2ccc(C3=NCCN3)cc2)c(Cl)c1	-46.4%	i	0.522µM*	7.7%	?	-4.6%
COc1ccc2nc(N3CCN(C(=O)c4ccc5ncsc5c4)CC3)sc2c1	nt	-23.0%	?	-28.5%	?	2.8%
CCCCc1ncc(CN2CCCC(C(=O)c3ccc(SC)cc3)C2)[nH]1 (configuration not stated)	1.9%	?	9.28µM*	?	24.6%[5.75 µM]	-2.6%
CCCCn1nc(CC(=O)O)c2ccccc2c1=O	-0.8%	nt	-2.7%	?	10.4µM*	nt
O=C1C=C(c2cccc3c2oc2ccccc23)C[C@@H](c2ccc(F)cc2)C1	nt	?	2.33µM*	?	-18.0%	-16.9%
CC1=C(/C=C/C(C)=C/C=C/C(C)=C/CO)C(C)(C)CCC1	nt	-6.2%	?	-11.4%	10.7µM*	-5.6%
SMILES	NS1 function inh	VACV mCherry inh	Pf growth 48h	HCV inhibitor	Pf growth 96h	VACV Venus inh
CCOc1ccc(-n2nc3c(=S)[nH]nc(C)c3c2C)cc1	15.3%	-5.5%	-8.7%	5.0%	1.4%	-22.1%
CSc1nc(N2CCCC2)c2c(c1C#N)CC(C)(C)OC2	-2.3%	nt	7.7%	?	-2.4%[5.75 µM]	nt
N#C/C(=C\c1ccc(N2CCOCC2)o1)C(=O)NCC1CCCO1 (configuration not stated)	-7.8%	i	?	0.1%	-18.5%	0.0%
CN(C)C(=S)SSC(=S)N(C)C	8.6%	-25.9%	0.849µM*	1.9%	0.757µM*	-11.0%
CCOC(=O)Cc1nn(CC)c(=O)c2ccccc12	-3.1%	nt	44.2%	17.3%	10.1%	nt
CCNc1nc(OCCNS(=O)(=O)c2cc(C)ccc2C)nc(N(C)C)n1	19.8%	-9.0%	-20.9%	-19.9%	-3.6%	-6.8%
Cc1c(Cl)cccc1NC(=O)CN1CCN(CCO)CC1	-6.3%	nt	10.7%	1.8%	-0.4%	nt
CCN(CC)c1ccc(CNCCc2ccc(F)cc2)cc1	1.2%	10µM*	2.7%	?	-0.7%	-8.0%
COC(=O)C1=C(c2ccc(F)cc2OCc2ccccc2)C[C@@H]2CC[C@H]1N2C(=O)NCc1ccc(C(F)(F)F)cc1	nt	i	nt	?	nt	?
ON1C(c2ccccc2C(F)(F)F)N(O)[C@H]2CCCC[C@H]21 (some centres not stated)	10.6%	nt	-0.1%	24.4%	11.9%	nt
CCCCN(C(=O)c1cccc(S(=O)(=O)N2CCN(C)CC2)c1)c1c(N)n(CC(C)C)c(=O)[nH]c1=O	nt	i	-6.0%	9.8%	0.0%	-7.4%
CC1CCN(CCCCOc2ccc(Br)cc2)CC1	-3.8%	-21.0%	-19.1%	11.2µM*	-0.8%	-11.3%
O=C(Cc1cccc(NC(=O)C2CCN(C(=O)C3CCCCC3)CC2)c1)Nc1cccc(C(=O)N2CCCC2)c1	nt	-11.1%	13.1µM*	-26.5%	10.4µM*	-8.4%
Cc1cc(C(=O)CCl)c(C)n1CCc1ccccc1	nt	-13.7%	-12.7%	8.91µM*	-25.7%	8.9%
CCN(CC)CCC(c1ccc(N(C)C)cc1)c1c(OC)cc(OC)c2c(-c3ccccc3)cc(=O)oc12 (configuration not stated)	-20.8%	?	8.28µM*	-22.1%	3.7µM*	?
CCCCOc1ccc(NC2=NC3(CCCCC3)N=C(N)N2)cc1	-2.3%	nt	0.657µM*	?	8.2%	nt
CCC(C)(C)NC(=O)C(c1cccn1C)N(C(=O)Cn1nnc2ccccc21)c1ccc(OC)cc1OC (configuration not stated)	-9.5%	nt	8.28µM*	-3.8%	5.7%	nt
O=S(=O)(c1ccccc1C(F)(F)F)N1CCN(S(=O)(=O)c2ccccc2C(F)(F)F)CC1	1.1%	nt	nt	18.6%	-20.5%	nt
O=C(CCN1CCN(C/C=C/c2ccccc2)CC1)Nc1ccccc1F	-5.7%	-23.5%	?	-4.9%	?	-13.4%
Cc1ccc(N2CC(C(=O)OCC(=O)c3ccc(F)cc3)CC2=O)cc1 (configuration not stated)	-9.4%	i	12.6%	0.9%	2.94µM*	-6.5%
